In the supplement of paper PMC4206461:
Unmarked numbers belong to inactive results.

Each molecule was assayed on Pseudomonas aeruginosa PA14 dppBCDF deletion mutant (assay: respiration area under curve with compound as sole nitrogen source, 24 h (OmniLog AUC (arbitrary units)); higher = more respiration / better utilisation as nitrogen source; extreme values may be limits of the assay).
Description: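 Biolog Phenotype MicroArray plates PM6-PM8: each di/tripeptide is the sole nitrogen source. Tetrazolium reduction was read in the OmniLog every 15 min for 24 h at 37°C and summarised as area under the respiration curve (arbitrary units). Values below 2000 count as no respiration. Strain is the dipeptide ABC transporter deletion mutant.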
`CC(C)C[C@@H](NC(=O)CNC(=O)CN)C(=O)O` (plate: PM8) was tested, and the “respiration area under curve” value was 4.75. `CC(C)C[C@H](NC(=O)CNC(=O)CN)C(=O)O` (plate: PM8) was tested, and the “respiration area under curve” value was 0.
